# Activity calls are given as the source filed them. Unless noted, no rule for the calls is given here. Where a SMILES comes first, the peptide text is derived from it. Square brackets hold non-standard residues; d marks the D form. Peptide text beside a SMILES is read from it. The star is where a group is joined. * marks the point of attachment. Nle = CCCC[C@H](N)C(=O)O; Cbz = O=C(OCc1ccccc1)*; Boc = CC(C)(C)OC(=O)*; CH2F = FC*
# Columns and labels:
# [1] = viability loss with induced miR-34 in A549 – imaging, A549 dox-inducible miR-34, nuclei and caspase counts, primary screen (AID 1347080;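 active = compounds whose cell count with miR-34 switched on is under 0.7 times the count with it off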); details: A549 miR-34 inducible, Hoechst nuclei count, 48 h
# [2] = chitosan synthesis blockers in C. neoformans – flow cytometry, Cibacron Brilliant Red staining (AID 1347148); details: Cryptococcus neoformans chitosan, stronger effect = lower value; at 10 µM unless noted;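 also: compound exposure lasted three days at 37 degrees C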
# [3] = compounds altering viability of human ES cells (AID 493140); details: human embryonic stem cell survival screen; stronger effect = higher value;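 also: cells exposed to compounds for four days before counting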
# [4] = MELAS cybrid and Rieske KO viability enhancers – cell-based, MELAS cybrids, Rieske KO mouse fibroblasts, CellTiter-Glo, primary screen (AID 1508586;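 active = mean z-score across replicates of 1.96 or higher in either the MELAS or the Rieske mutant cell line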;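 also: z relative to plate mean and SD of compound and empty wells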); details: low glucose
# [5] = compounds altering circadian rhythm period length – cell-based, LOPAC library, luminescence reporter (AID 2774); details: circadian reporter cells, at 7 µM, actives lie on both sides;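 also: values are relative to mean of DMSO wells on each plate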
# [6] = system: Hepatitis C virus NS3 helicase; test: blockers of NS3h binding to ssDNA – biochemical, fluorescence polarization, LOPAC1280 library, primary screen (AID 687035; in the data active = inhibition above about 37%); details: Purified HCV NS3 helicase, Cy5-dT15 ssDNA binding fluorescence polarization; stronger effect = higher value; concentration not given here
# [7] = compounds altering Cy5-DNA-NS3h complex signal – biochemical, LOPAC1280, artefact control for HCV NS3 helicase inhibitor project (AID 687037); details: Cy5-DNA-NS3h complex fluorescence interference counterscreen
# [8] = target: Mitogen-activated protein kinase 7 (Homo sapiens) (UniProt Q13164); test: Gal4-ERK5 driven luciferase induction – cell-based, HTS, primary screen (AID 1508626;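 active = luciferase signal above three times the same-plate solvent-only control wells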;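 also: luciferase driven by Gal4-ERK5 fusion binding five Gal4 sites before minimal TATA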); details: HeLa Gal4-ERK5 transactivation, 18 h, at 5 µM, stronger effect = higher value
# [9] = drug combination growth inhibition, ovarian cancer – cell-based, oncology-focused library, rucaparib conditional, profiling panel (AID 1508598;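 active = normalized viability below 100% at a tested concentration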); details: patient-derived ovarian cancer cells, CellTiter-Glo viability, 144 h, stronger effect = lower value
# [10] = stronger effect = lower value, cell number ratio, induced over uninduced
# [11] = measured here: relative caspase fold change +Dox/-Dox
# [12] = measured here: total cells with miR-34 induction, stronger effect = lower value
# [13] = measured here: total cells without miR-34 induction
# Mitogen-activated protein kinase 7 (Homo sapiens), sequence (Q13164 whole entry, looked up, the tested form may be a part): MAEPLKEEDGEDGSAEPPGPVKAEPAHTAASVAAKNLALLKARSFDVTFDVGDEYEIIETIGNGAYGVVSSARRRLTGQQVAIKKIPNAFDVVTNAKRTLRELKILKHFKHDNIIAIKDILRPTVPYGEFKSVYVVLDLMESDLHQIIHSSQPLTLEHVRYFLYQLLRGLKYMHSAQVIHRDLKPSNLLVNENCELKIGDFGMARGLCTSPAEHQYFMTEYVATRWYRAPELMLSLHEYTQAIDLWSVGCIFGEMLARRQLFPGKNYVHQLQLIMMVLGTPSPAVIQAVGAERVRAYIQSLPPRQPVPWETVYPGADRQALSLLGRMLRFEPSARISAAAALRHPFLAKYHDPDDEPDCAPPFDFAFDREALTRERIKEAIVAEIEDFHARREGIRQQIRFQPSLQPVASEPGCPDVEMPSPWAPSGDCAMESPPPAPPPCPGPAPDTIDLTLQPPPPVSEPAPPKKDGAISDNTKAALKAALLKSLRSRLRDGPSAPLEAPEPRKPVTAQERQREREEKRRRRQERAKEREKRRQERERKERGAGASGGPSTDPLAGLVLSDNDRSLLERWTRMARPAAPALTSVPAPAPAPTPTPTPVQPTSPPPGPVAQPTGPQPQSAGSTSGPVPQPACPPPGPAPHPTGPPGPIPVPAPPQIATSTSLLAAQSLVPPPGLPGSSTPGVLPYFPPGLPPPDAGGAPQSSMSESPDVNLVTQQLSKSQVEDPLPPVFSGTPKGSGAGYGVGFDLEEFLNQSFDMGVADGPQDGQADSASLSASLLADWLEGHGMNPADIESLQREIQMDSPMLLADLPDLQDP
structure (smiles),measurement,setting,value
CC(C)[C@H](NC(=O)CNC(=O)OC(C)(C)C)C(=O)N[C@H](C=O)C(C)C (Boc-Gly-Val-Val-aldehyde),fold change,[1]; [10],0.895 (inactive)
same,fold change,[1]; [11],1.12
same,cell count,[1]; [12],5740
same,cell count,[1]; [13],6410
same,fold fluorescence,[2],10.2 [at 139.9 µM] (inactive)
COC(=O)CNC(=O)C(=O)OC,fold change,[1]; [10],0.976 (inactive)
same,fold change,[1]; [11],1.36
same,cell count,[1]; [12],6040
same,cell count,[1]; [13],6190
same,fold fluorescence,[2],3.39 (inactive)
COCc1cc(O)c(O)c(O)c1-c1c(COC)cc(O)c(O)c1O,survival,[3],106 (inactive)
same,fold change,[1]; [10],1.2 (inactive)
same,fold change,[1]; [11],0.626
same,cell count,[1]; [12],3710
same,cell count,[1]; [13],3100
same,fold fluorescence,[2],5.4 [at 147.8 µM] (inactive)
CCOC(=O)C1OC1C(=O)NC(CC(C)C)C(=O)NCCC(C)C (stereo not given),fold change,[1]; [10],0.903 (inactive)
same,fold change,[1]; [11],0.67
same,cell count,[1]; [12],8060
same,cell count,[1]; [13],8930
same,fold fluorescence,[2],5.77 [at 146 µM] (inactive)
same,z-score,"[4]; MELAS cybrid survival, CellTiter-Glo 48 h, stronger effect = higher value",-0.522 (inactive)
same,z-score,"[4]; Rieske KO mouse fibroblast survival, CellTiter-Glo 72 h",-1.31
CCCCC/C=C\CC(O)/C=C/c1cccc(CC(O)CCCCO)n1 (stereo not given),period change,[5],0.025 h (inactive)
same,survival,[3],97.4 (inactive)
same,inhibition,[6],-1% (inactive)
same,fluorescence ratio (interference),[7],0.9 (inactive)
same,fold change,[1]; [10],0.988 (inactive)
same,fold change,[1]; [11],1.4
same,cell count,[1]; [12],5690
same,cell count,[1]; [13],5760
same,fold fluorescence,[2],3.69 [at 1 µM] (inactive)
O=Cc1c2[nH]c3ccccc3c2cc2[nH]c3ccccc3c12,survival,[3],124 (inactive)
same,fold change,[1]; [10],0.873 (inactive)
same,fold change,[1]; [11],1.33
same,cell count,[1]; [12],4820
same,cell count,[1]; [13],5520
same,fold fluorescence,[2],4.2 (inactive)
CCCC[C@@H](C=O)NC(=O)[C@H](CC(C)C)NC(=O)[C@H](CC(C)C)NC(C)=O (Ac-Leu-Leu-[Nle]-aldehyde),fold change,[1]; [10],0.909 (inactive)
same,fold change,[1]; [11],1.22
same,cell count,[1]; [12],1540
same,cell count,[1]; [13],1700
same,fold fluorescence,[2],4.19 [at 130.4 µM] (inactive)
CCCCCCCCCCCCCCCC(=O)N[C@@H](COP(=O)(O)O)C(=O)O,survival,[3],91.8 (inactive)
same,fold change,[1]; [10],0.975 (inactive)
same,fold change,[1]; [11],1.1
same,cell count,[1]; [12],5800
same,cell count,[1]; [13],5940
same,fold fluorescence,[2],4.28 (inactive)
Clc1ccc2ncnc(NCc3ccc4c(c3)OCO4)c2c1,fold change,[1]; [10],0.968 (inactive)
same,fold change,[1]; [11],1.41
same,cell count,[1]; [12],3640
same,cell count,[1]; [13],3760
same,fold fluorescence,[2],6.11 [at 159.4 µM] (inactive)
CC(C)c1cccc(O)c(=O)c1,fold change,[1]; [10],0.903 (inactive)
same,fold change,[1]; [11],1.02
same,cell count,[1]; [12],1840
same,cell count,[1]; [13],2030
same,fold fluorescence,[2],10.2 [at 304.5 µM] (inactive)
same,luciferase signal,[8],44 AU (inactive)
CC(C)n1cnc2c(NCc3ccccc3)nc(NCCO)nc21,survival,[3],106 (inactive)
same,fold change,[1]; [10],1.14 (inactive)
same,fold change,[1]; [11],1.24
same,cell count,[1]; [12],2020
same,cell count,[1]; [13],1780
same,fold fluorescence,[2],3.89 [at 153.2 µM] (inactive)
CCCCC/C=C\C/C=C\C/C=C\C=C\[C@@H](O)CCCC(=O)O,survival,[3],128 (inactive)
same,fold change,[1]; [10],0.957 (inactive)
same,fold change,[1]; [11],1.24
same,cell count,[1]; [12],5700
same,cell count,[1]; [13],5960
same,fold fluorescence,[2],4.16 [at 1 µM] (inactive)
COc1c(C=O)c(O)cc2c1C(=O)c1ccccc1C2=O,survival,[3],93.2 (inactive)
same,fold change,[1]; [10],0.91 (inactive)
same,fold change,[1]; [11],0.797
same,cell count,[1]; [12],2810
same,cell count,[1]; [13],3080
same,fold fluorescence,[2],5.22 [at 177.1 µM] (inactive)
CCCCC[C@H](O)/C=C/C=C\C=C\C=C\[C@@H](O)[C@@H](O)CCCC(=O)O,survival,[3],89.1 (inactive)
same,fold change,[1]; [10],0.912 (inactive)
same,fold change,[1]; [11],1.26
same,cell count,[1]; [12],5670
same,cell count,[1]; [13],6220
same,fold fluorescence,[2],4.45 [at 1 µM] (inactive)
N#CC(C#N)=C(N)/C(C#N)=C/c1ccc2[nH]ccc2c1,survival,[3],107 (inactive)
same,fold change,[1]; [10],1.01 (inactive)
same,fold change,[1]; [11],0.81
same,cell count,[1]; [12],5080
same,cell count,[1]; [13],5030
same,fold fluorescence,[2],3.69 [at 192.8 µM] (inactive)
CCCCC/C=C\C/C=C\C/C=C\CC1OC1CCCC(=O)O (stereo not given),survival,[3],114 (inactive)
same,fold change,[1]; [10],0.939 (inactive)
same,fold change,[1]; [11],1.34
same,cell count,[1]; [12],5900
same,cell count,[1]; [13],6280
same,fold fluorescence,[2],4.93 [at 1 µM] (inactive)
CCCCCCCCCC(=O)N[C@H](CN1CCOCC1)[C@H](O)c1ccccc1,survival,[3],80.8 (inactive)
same,fold change,[1]; [10],0.988 (inactive)
same,fold change,[1]; [11],1.18
same,cell count,[1]; [12],5550
same,cell count,[1]; [13],5620
same,fold fluorescence,[2],3.25 (active)
N#Cc1c(-c2ccccc2)no[n+]1[O-],period change,[5],-0.17 h (inactive)
same,fold change,[1]; [10],1.56 (inactive)
same,fold change,[1]; [11],1
same,cell count,[1]; [12],1090
same,cell count,[1]; [13],700
same,fold fluorescence,[2],6.16 [at 267.2 µM] (inactive)
COC(=O)C[C@H](NC(=O)[C@H](C)NC(=O)[C@@H](NC(=O)OCc1ccccc1)C(C)C)C(=O)CF (Cbz-Val-Ala-Asp(OMe)-CH2F),fold change,[1]; [10],0.848 (inactive)
same,fold change,[1]; [11],0.772
same,cell count,[1]; [12],5320
same,cell count,[1]; [13],6270
same,fold fluorescence,[2],3.45 [at 107 µM] (inactive)
same,viability,"[9]; at 0.000305 µM, OCI-C5x cells, with rucaparib 10 µM, 100% = cells with rucaparib alone",111% (inactive)
same,viability,"[9]; at 0.000305 µM, OCI-C5x cells, without rucaparib",113% (inactive)
same,viability,"[9]; at 0.000305 µM, OCI-P5x cells, with rucaparib 20 µM, 100% = cells with rucaparib alone",101% (inactive)
same,viability,"[9]; at 0.000305 µM, OCI-P5x cells, without rucaparib",108% (inactive)
same,viability,"[9]; at 0.00122 µM, OCI-C5x cells, with rucaparib 10 µM, 100% = cells with rucaparib alone",113% (inactive)
same,viability,"[9]; at 0.00122 µM, OCI-C5x cells, without rucaparib",122% (inactive)
same,viability,"[9]; at 0.00122 µM, OCI-P5x cells, with rucaparib 20 µM, 100% = cells with rucaparib alone",104% (inactive)
same,viability,"[9]; at 0.00122 µM, OCI-P5x cells, without rucaparib",107% (inactive)
same,viability,"[9]; at 0.00488 µM, OCI-C5x cells, with rucaparib 10 µM, 100% = cells with rucaparib alone",106% (inactive)
same,viability,"[9]; at 0.00488 µM, OCI-C5x cells, without rucaparib",114% (inactive)
same,viability,"[9]; at 0.00488 µM, OCI-P5x cells, with rucaparib 20 µM, 100% = cells with rucaparib alone",102% (inactive)
same,viability,"[9]; at 0.00488 µM, OCI-P5x cells, without rucaparib",112% (inactive)
same,viability,"[9]; at 0.0195 µM, OCI-C5x cells, with rucaparib 10 µM, 100% = cells with rucaparib alone",113% (inactive)
same,viability,"[9]; at 0.0195 µM, OCI-C5x cells, without rucaparib",119% (inactive)
same,viability,"[9]; at 0.0195 µM, OCI-P5x cells, with rucaparib 20 µM, 100% = cells with rucaparib alone",110% (inactive)
same,viability,"[9]; at 0.0195 µM, OCI-P5x cells, without rucaparib",102% (inactive)
same,viability,"[9]; at 0.0781 µM, OCI-C5x cells, with rucaparib 10 µM, 100% = cells with rucaparib alone",110% (inactive)
same,viability,"[9]; at 0.0781 µM, OCI-C5x cells, without rucaparib",120% (inactive)
same,viability,"[9]; at 0.0781 µM, OCI-P5x cells, with rucaparib 20 µM, 100% = cells with rucaparib alone",108% (inactive)
same,viability,"[9]; at 0.0781 µM, OCI-P5x cells, without rucaparib",111% (inactive)
same,viability,"[9]; at 0.313 µM, OCI-C5x cells, with rucaparib 10 µM, 100% = cells with rucaparib alone",104% (inactive)
same,viability,"[9]; at 0.313 µM, OCI-C5x cells, without rucaparib",118% (inactive)
same,viability,"[9]; at 0.313 µM, OCI-P5x cells, with rucaparib 20 µM, 100% = cells with rucaparib alone",96.2% (active)
same,viability,"[9]; at 0.313 µM, OCI-P5x cells, without rucaparib",107% (inactive)
same,viability,"[9]; at 1.25 µM, OCI-C5x cells, with rucaparib 10 µM, 100% = cells with rucaparib alone",117% (inactive)
same,viability,"[9]; at 1.25 µM, OCI-C5x cells, without rucaparib",115% (inactive)
same,viability,"[9]; at 1.25 µM, OCI-P5x cells, with rucaparib 20 µM, 100% = cells with rucaparib alone",103% (inactive)
same,viability,"[9]; at 1.25 µM, OCI-P5x cells, without rucaparib",106% (inactive)
same,viability,"[9]; at 5 µM, OCI-C5x cells, with rucaparib 10 µM, 100% = cells with rucaparib alone",115% (inactive)
same,viability,"[9]; at 5 µM, OCI-C5x cells, without rucaparib",119% (inactive)
same,viability,"[9]; at 5 µM, OCI-P5x cells, with rucaparib 20 µM, 100% = cells with rucaparib alone",106% (inactive)
same,viability,"[9]; at 5 µM, OCI-P5x cells, without rucaparib",108% (inactive)

# From PubChem BioAssay
